Reference: PubChem BioAssay AID434970 (Sanford-Burnham Center for Chemical Genomics, 2010)
In all, about 11,000 compounds went through this assay and about 310 (2.8%) were called active. Rule as the data show it: active = activity change below about -85%; inactive = the rest. The full list was thinned out, with actives kept by preference.

These molecules were tested on intestinal alkaline phosphatase [Mus musculus] (assay: activators of mouse IAP, confirmation, biochemical, luminescence, single concentration (AID 434970)). Conditions: purified mouse IAP, CDP-Star luminescence, 30 min, at 10 µM; activation factor: measured here: IAP activation factor, stronger effect = higher value; activity change, negative = activation: stronger effect = lower value.

Row | Structure (SMILES) | activation factor | activity change, negative = activation
1 | O=C(Nc1ccccc1)Nc1nc(-c2ccc(F)cc2)cs1 | 1.62 | -62.5% (inactive)
2 | CCOC(=O)Cn1c(=O)c(-c2ccccc2NCc2ccccc2)nc2ccccc21 | 0.764 | 23.5% (inactive)
3 | COC(=O)c1cn(NC(=O)C2CCCO2)c(=O)c2ccccc12 (configuration not stated) | 1.03 | -3.3% (inactive)
4 | COc1cccc(NC2=NC3(CCCCC3)N=C(N)N2)c1 | 1.5 | -50.5% (inactive)
5 | CCC1(COC(=O)Nc2cccc(Cl)c2)COC1 | 1.16 | -16.4% (inactive)
6 | COc1ccc(-c2noc(CCCC(=O)NCCc3ccccc3)n2)cc1OC | 0.998 | 0.25% (inactive)
7 | CCOC(=O)c1ccc(NC(=O)Nc2ccc(F)cc2)cc1 | 1.67 | -66.6% (inactive)
8 | COc1ccc(CCNc2nc(-c3ccco3)cc(C(F)(F)F)n2)cc1OC | 0.889 | 11.2% (inactive)
9 | COC(=O)CCN(C(=O)C1C2CC3CC(C2)CC1C3)c1ccccn1 (configuration not stated) | 0.948 | 5.2% (inactive)
10 | Cc1ccc(S(=O)(=O)N2CCC(C(=O)Nc3ccc(S(=O)(=O)N4CCCC4)cc3)CC2)cc1C | 2.22 | -122% (active)
11 | O=C(Nc1ccc(Cl)cc1Cl)NC1CCN(S(=O)(=O)c2ccc(F)cc2)CC1 | 2.16 | -116% (active)
12 | CCn1ncc(C2=NOC(C(=O)Nc3ccc(C)cc3)C2)c1C (configuration not stated) | 1.07 | -7.35% (inactive)
13 | COc1ccc(OC)c(NC2=NC3(CCCC3)N=C(N)N2)c1 | 1.22 | -21.9% (inactive)
14 | CC1OC23CCCCC2C(C#N)(C(=N)O3)C1(C#N)C#N (configuration not stated) | 0.959 | 4.1% (inactive)
15 | CC[C@]12c3[nH]c4ccc(OC)cc4c3CCN1C(=O)C(CC(=O)NCCC1=CCCCC1)C[C@@H]2C(=O)N1CCN(C(=O)C2CC2)CC1 (some centres not stated) | 1.01 | -1.4% (inactive)
16 | Cc1sc2nc(CN3CCOCC3)nc(NS(=O)(=O)c3ccc4c(c3)OCCO4)c2c1C | 0.956 | 4.4% (inactive)
17 | Cc1ccc(C)c(S(=O)(=O)N2CCN(CC(=O)NC(=O)NCc3ccccc3)CC2)c1 | 0.972 | 2.8% (inactive)
18 | c1coc(C2Nc3cccc4cccc(c34)N2)c1 | 0.307 | 69.3% (inactive)
19 | C#CCOCCOCCOCCNc1nc(N2CCN(C(=O)CCCCCCCCCCNC(=O)Cn3cc(C[C@@H](C)O)nn3)CC2)nc(N2CCN(C(=O)CCCCCCCCCCNC(=O)[C@H](CCCCN)n3cc(C[C@@H](C)CC)nn3)CC2)n1 | 2.76 | -176% (active)
20 | O=C(Nc1ccccc1-c1ccccc1)NC1CC2CCCC(C1)N2CCc1ccccc1 (configuration not stated) | 1.76 | -76.2% (inactive)
21 | OC[C@@H]1[C@@H](c2ccc(F)cc2)C(c2ccccc2)=NN1c1ccccc1 | 1.73 | -72.9% (inactive)
